# Screening results (PubChem)
# LMNA splice mod: qHTS Assay for Modulators of Lamin A Splicing; HeLa LMNA splicing GFP/RFP minigene ratio, 48 h; Potency, µM (titrated, usually from 46.1 µM), for the others: at the top dose ratio change, negative = inhibition, hits mostly inhibitors; 200,000 compounds, 0.01% hits; AID 1487, 2009; active = well fitted inhibition curve with a large enough effect in the signal ratio, with a control signal flat, not every such curve was filed as active; inconclusive = small, poorly fitted or top-dose-only effect, or effect the other way, or a change in a side signal; the % refers to the signal ratio; note: potency is the fitted concentration of half-maximal effect; % is set by controls: 0 for no effect and ±100 for the full control effect
#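 S3 HeLa cells stably expressing lamin A-EGFP splicing minigene plus DsRed2, 600 cells/well, 48 h compound exposure at 37C. Laser-scanning cytometry; analysed as GFP (500-530 nm)/RFP (575-640 nm) total intensity ratio; 0.5% DMSO vehicle.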
# JMJD2E inh: qHTS Assay for Inhibitors of Human Jumonji Domain Containing 2E (JMJD2E); Lysine-specific demethylase 4E (Homo sapiens), B2RXH2; JMJD2E catalytic domain, FDH-coupled NADH fluorescence (FDH is formaldehyde dehydrogenase); Potency, µM (doses to about 57.1 µM), for the others: top-dose activity change, negative = inhibition, hits mostly inhibitors; 230,000 compounds, 1.6% hits; active = well fitted inhibition curve with a large enough effect, not every such curve was filed as active; inconclusive = small, poorly fitted or top-dose-only effect, or another doubt; inactive = no such curve, though single readings can be large or run the other way;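 note: potency is the fitted concentration of half-maximal effect; 0% = wells with enzyme and -100% = buffer wells without enzyme; nearly all actives have a fitted effect of over 50% in size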
# miR-21 act: qHTS Assay for Modulators of miRNAs and/orActivators of miR-21; HeLa miR-21 FLuc reporter, luciferase, 48 h; 340,000 tested, under 10 active; Potency, µM (series often up to 38.3 µM), inactives show top-dose activity change, positive = activation, hits mostly activators;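 note: % of control where 0% means no effect; miR-21 action dims this reporter so a rising signal means less miR-21 action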
#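 Compounds were titrated across several concentrations (up to approximately 40 uM) and incubated 48 hours with HeLa miR-21-FLuc reporter cells (miR-21 target sequence downstream of FLuc, endogenous miR-21). Readout was firefly luciferase luminescence after lytic detection reagent.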
# G9a block: qHTS Assay for Inhibitors of Histone Lysine Methyltransferase G9a; 350,000 compounds, 8.8% hits; G9a H3K9 monomethylation, AlphaScreen, 2 h; Potency, µM (highest dose often 102 µM), without a hit: at the highest dose activity, negative = inhibition, actives largely listed as inhibitors; note: potency is the fitted concentration of half-maximal effect; % is set by controls: 0 for no effect and ±100 for the full control effect; nearly all actives have a fitted effect of over 75% in size
#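 Compounds were preincubated with 20 nM G9a for 15 min, after which biotinylated H3K9 peptide (500 nM) and SAM (20 uM) started a 2 h room-temperature reaction. Monomethylated product was quantified by antibody-based AlphaScreen chemiluminescence.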
# ALDH1A1 inh: qHTS Assay for Inhibitors of Aldehyde Dehydrogenase 1 (ALDH1A1); Purified ALDH1A1, NADH fluorescence, propionaldehyde substrate; Potency, µM (titrated, usually from 75.3 µM), for inactives: at the top dose activity, negative = inhibition, most hits filed as inhibitors; 220,000 compounds, 7.3% hits; AID 1030, 2008; active = well fitted inhibition curve with a large enough effect, not every such curve was filed as active; inconclusive = small, poorly fitted or top-dose-only effect, or another doubt; inactive = no such curve, though single readings can be large or run the other way;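 note: potency is the fitted concentration of half-maximal effect; plate controls were no enzyme wells and a reference inhibitor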
# Target sequence (P00352 whole entry, looked up): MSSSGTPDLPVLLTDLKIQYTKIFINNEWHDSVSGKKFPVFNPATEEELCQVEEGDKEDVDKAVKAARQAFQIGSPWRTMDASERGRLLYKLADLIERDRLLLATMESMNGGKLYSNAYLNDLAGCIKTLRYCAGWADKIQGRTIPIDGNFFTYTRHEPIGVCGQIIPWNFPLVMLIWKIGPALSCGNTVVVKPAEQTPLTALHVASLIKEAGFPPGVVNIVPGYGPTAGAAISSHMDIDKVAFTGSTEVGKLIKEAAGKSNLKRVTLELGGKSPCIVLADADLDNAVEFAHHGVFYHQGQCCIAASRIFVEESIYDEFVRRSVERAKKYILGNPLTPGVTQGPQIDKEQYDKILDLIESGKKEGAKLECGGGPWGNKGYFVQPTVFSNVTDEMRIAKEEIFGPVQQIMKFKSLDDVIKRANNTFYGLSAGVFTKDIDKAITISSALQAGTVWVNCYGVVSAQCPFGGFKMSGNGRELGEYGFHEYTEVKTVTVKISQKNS
# Sfp PPTase inh: qHTS Assay for Inhibitors of Bacillus subtilis Sfp phosphopantetheinyl transferase (PPTase); AID 1490, 2009; Potency, µM, for the others: largest response in the series, negative = inhibition, usual class: inhibitors; Biochemical Sfp PPTase activity, qHTS; 310,000 compounds, 3.5% hits;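 note: the enzyme is Sfp with the accession as filed and its product quenches rhodamine fluorescence; potency is the fitted concentration of half-maximal effect; 0% = enzyme reaction without inhibitor and -100% = no enzyme wells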
#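 Fluorescence-quenching assay with 15 nM Sfp, 5 uM rhodamine-CoA and 12.5 uM BHQ-2-labelled ybbR peptide in pH 7.6 Hepes/MgCl2 buffer. Enzyme was pre-incubated with compound for 15 min at room temperature. Rate was taken from the 30-min fluorescence change (525/598 nm).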
# * hit, by the source's call; ? = inconclusive; . = no result shown; ! = not active in a repeat; [ ] = dose if it differs, or a comment. An excerpt weighted towards active compounds, which were near 13% of everything screened. Unless noted, calls come from the whole dose curve; as a rule, active = well fitted curve in the direction sought with a large enough effect; inconclusive = small, poorly fitted or top-dose-only effect, or another doubt; inactive = no such curve, though single readings can be large; an effect the other way counts as inactive or inconclusive.
SMILES,LMNA splice mod,JMJD2E inh,miR-21 act,G9a block,ALDH1A1 inh,Sfp PPTase inh
CCCN1CCC(=O)N(CCOc2ccccc2)CC1,.,.,-17%,?,.,0%
O=c1c(O)c(-c2ccc(O)cc2O)oc2cc(O)cc(O)c12,-2%,25µM*,-10%,40µM*!,-13%,4%
COc1ccc(C(=O)Cn2c(Br)nc3c2c(=O)n(C)c(=O)n3C)cc1OC,1%,2%,-2%,14%,7%,-24%
COc1ccc(Cn2c(=S)[nH]c3ccsc3c2=O)cc1,-5%,-12%,-21%,8.9µM*,?,-13%
Cc1ccc(S(=O)(=O)c2nc(-c3ccccc3)oc2N2CCCC2)cc1,.,.,.,1.3µM*,.,.
COc1ccc(S(=O)(=O)N2CCOCC2)cc1NC(=O)c1cccc(-n2cccc2)c1,.,.,.,28µM*,.,.
O=C(CC1C(=O)NCCN1CC1CCCCC1)NCc1ccc(Cl)cc1 (stereo not given),?,5%,-1%,-41%,20µM*,4%
Cc1ccc(CNCc2ccccc2Cl)cc1,29%,-2%,-19%,0%[59 µM],2%,8%
CN1CCN(c2ccc(Cl)cc2NC(=O)c2ccc(S(=O)(=O)N(C)C)cc2)CC1,15%,-4%,0%,-14%,-13%,-4%
COC(=O)[C@@]1(Cc2ccc(OC)cc2)[C@H]2c3cc(C(=O)N4CCCC4)n(CCN4CNCC4=O)c3C[C@H]2CN1C(=O)c1ccccc1,.,-27%,.,.,-4%,9%
Cc1ccc(Cn2c(SCc3cccnc3)nc3c2c(=O)n(C)c(=O)n3C)cc1,14%,-1%,-10%,-3%[59 µM],2%,-10%
O=C(OCC(=O)N1CCc2ccccc21)C1=COCCO1,-4%,6%,-35%,?,14µM*,-9%
CCN=c1scc(-c2ccco2)n1/N=C/c1ccc(OC)c(O)c1,?,0%,-43%,14µM*,?,50µM*
O=C(CCl)NC(=O)NC12CC3CC(CC(C3)C1)C2,?,-2%,11%,24%[59 µM],7.9µM*,5%
O=c1oc2ccccc2c(O)c1/C=N/c1ncccn1,-1%,?,-5%,-38%,?,-13%
Cc1ccc(S(=O)(=O)N(C)CC(=O)O/N=C(\N)c2cccc(Br)c2)cc1,.,.,-2%,84%,.,8%
CC(C)c1ccc(Nc2cc(C(=O)NCc3cccs3)c3ccccc3n2)cc1,.,.,-1%,-6%[59 µM],.,.
COc1ccc(/C=N/NC(=O)c2nnn(-c3nonc3N)c2-c2cccc(OC)c2)cc1,.,.,-3%,21%,.,12%
CCOc1ccccc1CNC(=O)Cn1c(-c2ccccc2)cc(C(C)=O)c1C,.,.,-5%,1%[59 µM],.,.
COc1ccc(-c2nnc3ccc(SC(C(C)=O)C(C)=O)nn23)cc1OC,?,?,-26%,2.2µM*,-10%,-28%
CCc1ccc(-n2c(SCc3ccccc3C)nc3[nH]ncc3c2=O)cc1,?,.,3%,-11%[59 µM],.,.
COc1ccc(C(=O)NC(=S)Nc2ccc(N3CCCC3)cc2)cc1,1%[46 µM],-8%,-3%,?,10µM*,9%
CC(C)=NO[C@@H](C)c1cc(-c2c(C)cc(C)cc2C)no1,.,.,.,.,12%[13.5 µM],14%
O=C1c2cccc3c(O)ccc(c23)C(=O)N1Cc1ccco1,.,-13%,-2%,40µM*,13µM*,7.1µM*
CN(C)CCCC(=O)c1ccc2c(c1)OCO2,-10%,-22%,-2%,-1%[59 µM],-4%,13%
SMILES,LMNA splice mod,JMJD2E inh,miR-21 act,G9a block,ALDH1A1 inh,Sfp PPTase inh
Cc1cc(/C=N/NC(=O)C(=O)NCc2ccccn2)c(C)n1-c1cccc(Br)c1,?,-13%,-4%,50µM*,?,5%
Cc1cc(C(=O)CCl)c(C)n1-c1c(C)n(C)n(-c2ccccc2)c1=O,?,0%,26%,-34%,13µM*,13%
CCCOC(=O)c1c(-c2ccc(C)cc2C)csc1NC(=O)C1C2CCC(O2)C1C(=O)O (stereo not given),?,-4%,12%,13µM*,?,?
Cc1ccccc1-c1cncnc1NCCN1CCOCC1,?,-11%,.,.,6%,-28%
COc1ccc(-c2ccc(=O)n(CC(=O)Nc3ccc(N(C)C)cc3)n2)cc1,-14%[46 µM],.,-11%,5µM*,.,.
O=C(O)c1ccccc1NS(=O)(=O)c1ccc(NNC(=S)Nc2ccc(OC(F)F)cc2)c([N+](=O)[O-])c1,.,-19%,14%,10µM*,3.5µM*,?
CC1(C)CC(=O)C(=CN2CCN(C(=O)c3ccco3)CC2)C(=O)C1,0%,5%,-2%,?,22µM*,-25%
COc1cc(/C=C2/NC(=O)NC2=O)cc(Br)c1OCc1ccccc1,0%[46 µM],8%,-12%,3%,4%,23%
Cc1cc(C)c(OCCNCc2ccccc2)c(C)c1,.,.,-2%,7.1µM*,.,-13%
Cc1ccc(C(=O)Nc2ccccc2N2CCCC2)cc1,.,.,-20%,?,.,12%
COc1ccc(Br)cc1S(=O)(=O)N1CCCc2ccccc21,.,.,2%,60%,.,7%
CCN(CCO)Cc1cn[nH]c1-c1ccc(C)c(C)c1,1%,-14%,0%,3.5µM*,-6%,-7%
CCCCOc1cccc(C2C(C(=O)c3ccc(C)o3)=C(O)C(=O)N2c2nnc(C)s2)c1 (stereo not given),.,.,-8%,.,.,50µM*
COc1cccc(NC(=O)CSc2nnc(Cc3cccs3)n2-c2ccc(C)cc2)c1,?,-7%,11%,-37%[59 µM],3µM*,13%
O=C(Nc1ccc(F)c(Cl)c1)N1CCC(CN2CCc3ccccc3C2)CC1,?,.,1%,-40%[59 µM],.,.
Cc1ccc(NC(=O)CSc2nnc(C)c(=O)n2N)c(C)c1,-17%,-3%,-1%,1.8µM*,0%,-11%
COc1ccc(C2C(C(=O)Nc3ccccc3OC)=C(C)Nc3ncnn32)cc1 (stereo not given),-5%,6%,-2%,-13%,14µM*,-4%
